Experiment [1] is described as follows: qHTS for Inhibitors of the Functional Ribonucleoprotein Complex (vRNP) of Lassa (LASV) Arenavirus: Viability assay - alamar blue signal for LASV Primary Screen (AID 1347083; calls by dose curve; tested in HEK293 reporter line; note: nearly all actives have a fitted effect of over 80% in size; note: potency is the fitted concentration of half-maximal effect). As to conditions: cell viability, alamar blue fluorescence (LASV minigenome counter-screen); series mostly up to 57.5 µM. Background: In qHTS, concentration-response curves come from the screen itself.

A short description of experiment [2]: qHTS for Inhibitors of the Functional Ribonucleoprotein Complex (vRNP) of Lymphocytic Choriomeningitis Arenaviruses (LCMV): Viability assay - alamar blue signal for LCMV Primary Screen (AID 1347085; calls by dose curve; tested in HEK293 reporter line; note: nearly all actives have a fitted effect of over 80% in size). As to conditions: alamar blue viability counter-screen, LCMV vRNP screen cells; series mostly up to 57.5 µM.
Experiment [3] in a line: qHTS of pediatric cancer cell lines to identify multiple opportunities for drug repurposing: Primary screen for TC32 cells (AID 1347089). Note: nearly all actives have a fitted effect of over 60% in size. The conditions noted are these: TC32 Ewing sarcoma viability, CellTiter-Glo luminescence, 48 h; series mostly up to 45.8 µM. The procedure, abridged: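 qHTS, TC32, 48 h drug treatment, CellTiter-Glo luminescence as a proxy for metabolically active cells; primary top concentration 46 µM (MIPE 11-pt, NPC 8-pt); confirmatory 11-pt.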

The nature of experiment [4]: qHTS of pediatric cancer cell lines to identify multiple opportunities for drug repurposing: Primary screen for DAOY cells (AID 1347090). Note: nearly all actives have a fitted effect of over 55% in size. Note: potency is the fitted concentration of half-maximal effect. As to conditions: DAOY medulloblastoma viability, CellTiter-Glo luminescence, 48 h; series mostly up to 46 µM. The procedure, abridged: (§1)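 Cell viability, CellTiter-Glo luminescence; 500-1,000 cells/well, 8- or 11-point titration, 48 h compound exposure at 37 degrees C, 5% CO2. Controls: DMSO neutral, bortezomib 2.3 µM final as positive.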

The nature of experiment [5]: qHTS of pediatric cancer cell lines to identify multiple opportunities for drug repurposing: Primary screen for SJ-GBM2 cells (AID 1347091). Note: potency is the fitted concentration of half-maximal effect. As to conditions: SJ-GBM2 viability, CellTiter-Glo luminescence, 48 h; series mostly up to 46 µM. The procedure, abridged: as §1
The nature of experiment [6]: qHTS of pediatric cancer cell lines to identify multiple opportunities for drug repurposing: Primary screen for A673 cells (AID 1347092). Note: nearly all actives have a fitted effect of over 45% in size. Note: potency is the fitted concentration of half-maximal effect. The conditions noted are these: A673 Ewing sarcoma viability, CellTiter-Glo ATP luminescence, 48 h; series mostly up to 46 µM. The procedure, abridged:
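Luminescence from CellTiter-Glo, taken after 15 min at room temperature, served as the proxy for metabolically active cells following 48 h treatment. Both potency and efficacy were taken from curves fitted to the titration data.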

Experiment [7] in a line: qHTS of pediatric cancer cell lines to identify multiple opportunities for drug repurposing: Primary screen for SK-N-MC cells (AID 1347093). Note: potency is the fitted concentration of half-maximal effect. As to conditions: SK-N-MC viability, CellTiter-Glo luminescence, 48 h; series mostly up to 46 µM. Summed up: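 Metabolically active cells were quantified by ATP-dependent luminescence (CellTiter-Glo, 15 min at room temperature) following 48 h treatment. Cells had been plated at 500-1,000 per well and settled for 5 h beforehand.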

For experiment [8], the target named is Nucleoprotein (Lymphocytic choriomeningitis virus (strain Armstrong)) (UniProt P09992). The experiment can be described thus: qHTS for Inhibitors of the Functional Ribonucleoprotein Complex (vRNP) of Lymphocytic Choriomeningitis Arenaviruses (LCMV): LCMV Primary Screen - GLuc reporter signal (AID 1347086; calls by dose curve; note: nearly all actives have a fitted effect of over 70% in size). The conditions noted are these: LCMV minigenome vRNP cell assay, Gaussia luciferase reporter; series mostly up to 57.5 µM.
Nucleoprotein (Lymphocytic choriomeningitis virus (strain Armstrong)), sequence (P09992 whole entry, looked up): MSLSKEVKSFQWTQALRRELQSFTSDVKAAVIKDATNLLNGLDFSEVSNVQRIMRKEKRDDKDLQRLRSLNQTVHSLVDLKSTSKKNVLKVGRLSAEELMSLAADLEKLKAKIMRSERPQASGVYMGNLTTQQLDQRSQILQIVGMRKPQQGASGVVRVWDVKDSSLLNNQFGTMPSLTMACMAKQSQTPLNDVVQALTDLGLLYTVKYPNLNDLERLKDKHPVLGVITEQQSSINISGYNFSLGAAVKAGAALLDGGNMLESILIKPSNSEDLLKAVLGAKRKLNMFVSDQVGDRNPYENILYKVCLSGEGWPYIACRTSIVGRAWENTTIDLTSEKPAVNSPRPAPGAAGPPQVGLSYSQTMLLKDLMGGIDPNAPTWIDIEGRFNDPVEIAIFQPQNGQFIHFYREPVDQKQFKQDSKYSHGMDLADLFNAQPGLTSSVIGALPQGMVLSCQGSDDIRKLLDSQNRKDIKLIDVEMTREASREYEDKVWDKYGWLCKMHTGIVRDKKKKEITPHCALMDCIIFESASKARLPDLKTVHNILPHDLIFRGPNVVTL

Experiment [9] can be described thus: qHTS of pediatric cancer cell lines to identify multiple opportunities for drug repurposing: Primary screen for NB-EBc1 cells (AID 1347095). Note: potency is the fitted concentration of half-maximal effect. As to conditions: NB-EBc1 neuroblastoma viability, CellTiter-Glo luminescence, 48 h; series mostly up to 46 µM. Summed up:
(§2)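 Viability was measured as metabolically active cells after 48 hours of treatment, read by CellTiter-Glo luminescence. Compounds were tested at multiple final concentrations, giving concentration-response curves.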

The nature of experiment [10]: qHTS of pediatric cancer cell lines to identify multiple opportunities for drug repurposing: Primary screen for BT-37 cells (AID 1347094). As to conditions: BT-37 viability, CellTiter-Glo luminescence, 48 h; series mostly up to 57.3 µM. Summed up: as §2

Inconclusive results are not listed. Calls of active or inactive are those of the source. Unless noted, calls come from the whole dose curve; as a rule, active = well fitted curve in the direction sought with a large enough effect; inconclusive = small, poorly fitted or top-dose-only effect, or another doubt; inactive = no such curve, though single readings can be large; an effect the other way counts as inactive or inconclusive.

Regarding `COc1ccc(Cc2nccc3cc(OC)c(OC)cc23)cc1OC`, the Potency result in experiment [1], in experiment [2] and in experiment [3] was “inactive” in each case.
Take `CNC(=O)c1ccc(N2C(=S)N(c3ccc(C#N)c(C(F)(F)F)c3)C(=O)C23CCC3)cc1F`: the Potency result in experiment [1], in experiment [2], in experiment [3] and in experiment [5] was “inactive” in each case. Also, the Potency was 3.72 µM (active) in experiment [4], 18.7 µM (active) in experiment [6] and 5.9 µM (active) in [7].
As to `N#CC(C#N)=Cc1ccc(O)c(O)c1`, the Potency result in experiment [1], in experiment [2], in experiment [8] and in experiment [4] was “inactive” each time. In addition, in [7], the Potency was 13.3 µM (active).
For the compound `COc1cc(Nc2c(C#N)cnc3cc(OCCCN4CCN(C)CC4)c(OC)cc23)c(Cl)cc1Cl`, in experiment [1], the Potency was 1.09 µM (active). Besides, the Potency entry in [8] is “inactive”.
The matching figures for `CNS(=O)(=O)Cc1ccc2[nH]cc(CCN(C)C)c2c1`: “inactive” and “inactive”.
With `COC[C@H]1OC(=O)c2coc3c2[C@@]1(C)C1=C(C3=O)C2CCC(=O)[C@@]2(C)C[C@H]1OC(C)=O` (some centres not stated), the Potency result in [1], in [8] and in [3] was “inactive” each time. Besides, the Potency is 18.7 µM (active) in experiment [4]; 0.264 µM (active) in experiment [5]; 4.69 µM (active) in experiment [6]; 1.05 µM (active) in experiment [7]; 0.833 µM (active) in experiment [9].
For `CN1C[C@H]2c3ccccc3Oc3ccc(Cl)cc3[C@@H]2C1`, the Potency entry in experiment [1] and in experiment [8] was “inactive” each time.
Take `CCN(CC)C(=O)N[C@@H]1C=C2c3cccc4[nH]cc(c34)C[C@@H]2N(C)C1`: the Potency entry in experiment [1], in [8], in experiment [3], in experiment [4], in experiment [6] and in [7] was “inactive” throughout. Moreover, the Potency entry in [10] and in [9] was “inactive” throughout.
With `CCOC(=O)C1(c2ccccc2)CCN(CCC(C#N)(c2ccccc2)c2ccccc2)CC1`, the Potency entry in experiment [1] is “inactive”. Also, the Potency in [7] is 4.73 µM (active); in experiment [9], 18.8 µM (active).
As to `C#Cc1cccc(Nc2ncnc3cc(OCCOC)c(OCCOC)cc23)c1`, in experiment [1], the Potency was 7.69 µM (active). Besides, the Potency result in [8] is “inactive”.

The values are drawn from PubChem BioAssay (NCATS).
